This passage reports max response and Potency results from PubChem BioAssay AID651814 (National Center for Advancing Translational Sciences (NCATS), 2012).

Molecules are shown by their SMILES. In all, about 2,100 compounds went through this assay and about 590 (28%) were called active. Inconclusive results (about 42%) are left out. The list shows a part of the results. A number with no mark means an inactive call. Calls follow the shape of the dose curve; as a rule, active = well fitted inhibition curve with a large enough effect; inconclusive = small, poorly fitted or top-dose-only effect; inactive = flat fitted curve, though single readings scatter.
Potency is read from the fitted curve at half-maximal effect.

Chain of DNA dC->dU-editing enzyme APOBEC-3F (Homo sapiens) (Q8IUX4 whole entry, looked up): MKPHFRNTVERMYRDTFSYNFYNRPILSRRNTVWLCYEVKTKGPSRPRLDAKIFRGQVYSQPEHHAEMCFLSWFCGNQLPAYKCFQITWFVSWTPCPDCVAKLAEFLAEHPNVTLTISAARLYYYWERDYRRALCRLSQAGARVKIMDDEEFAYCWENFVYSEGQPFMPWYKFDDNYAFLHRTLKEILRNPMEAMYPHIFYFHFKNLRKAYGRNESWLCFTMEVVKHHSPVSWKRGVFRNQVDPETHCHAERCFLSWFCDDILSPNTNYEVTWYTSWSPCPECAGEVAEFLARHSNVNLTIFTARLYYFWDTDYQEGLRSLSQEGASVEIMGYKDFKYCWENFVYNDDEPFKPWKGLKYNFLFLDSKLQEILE

This experiment concerns the target DNA dC->dU-editing enzyme APOBEC-3F (Homo sapiens) (UniProt Q8IUX4). Briefly: qHTS for inhibitors of Vif-A3F interactions: Cherry picks. Also: nearly all actives have a fitted effect of over 70% in size.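 As to max response: % of control where 0% means no effect; active compounds raise eYFP fluorescence by blocking Vif-driven A3F loss.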 The conditions noted are these: HeLa A3F-eYFP + Vif (tagged APOBEC3F with the HIV-1 protein that degrades it), eYFP fluorescence, 24 h. An excerpt:
The recent discovery and characterization of host restriction factors, which provide a potent defense to invading retroviruses, has provided new targets for antiviral drug development. APOBEC3G (A3G) and APOBEC3F (A3F) are potent cytidine deaminases that block HIV-1 replication; HIV-1 expresses the Vif protein, which counteracts A3G and A3F by binding to them and inducing their proteasomal degradation. The Vif-A3G and Vif-A3F interactions provide two potential targets for development of small molecules which can interfere with the ability of Vif to degrade A3G or A3F. […] To identify inhibitors that can interfere with Vif mediated degradation of A3G and A3F, we have developed Hela cell lines that stably express A3G or A3F tagged with eYFP at the C-terminal end (A3G-eYFP or A3F-eYFP, respectively) and Vif. In the absence of an inhibitor, Vif induces degradation of A3G-eYFP and A3F-eYFP, and the cells are not fluorescent. In the presence of an inhibitor, it is expected that Vif will be unable to degrade A3G-eYFP and/or A3F-eYFP, resulting in an increase in yellow fluorescence. In this assay, Vif A3F was screened against the cherry picks ordered from the MLSMR. NIH Chemical Genomics Center [NCGC] NIH Molecular Libraries Probe Centers Network [MLPCN] MLPCN Grant: MH093245 Assay Submitter (PI): Vinay Pathak, National Cancer Institute
A3F-Vif cells were harvested from T225 flask and resuspended in phenol free OPTI-MEM medium with 5% FBS. Then 5 uL of 140,000 cells/mL resuspended cells was dispensed into each well of low base Aurora COC 1,536-well plates (black walled, clear bottom) using a Multidrop Combi dispenser. After overnight culture at 37 deg C with 5% CO2, a total of 23 nL of compounds at 5 selected concentrations from the NPC or positive control (2 mM stock of MG132) in DMSO was transferred to each well of the assay plate using a pintool (Kalypsys, San Diego, CA), and the plates were further incubated at 37 deg C with 5% CO2 for 24 hours. After that, the plates were measured on Acumen Explorer (TTP Lab Tech). The fluorescence was detected by 488 nm/Ex and […].
For `Cc1cc(C)c(C(=O)N(CCN(C)C)CC2CCCN(Cc3ccccc3F)C2)o1` (centres undefined), the max response was 2.52%.
Take `Cc1nnc(SCC(=O)NCc2ccccc2F)c2nn(-c3ccc(Cl)cc3)c(C)c12`: the Potency was 16.4 µM (active).
Take `Cn1c(=S)c2[nH]c(SCCN3CCCC3)nc2n(C)c1=O`: the max response is 0.53%.
As for `Cc1ccccc1NC(=O)c1sc2nc3c(c(-c4ccco4)c2c1N)CCC3`, the max response was -22.7%.
For `CCCCn1c(N)c(N(Cc2ccccc2OC)C(=O)c2ccc([N+](=O)[O-])s2)c(=O)[nH]c1=O`, the max response is -9.57%.
On to `COc1cccc(N2CCN(Cc3nc4scc(-c5ccccc5)c4c(=O)[nH]3)CC2)c1`, for which the Potency was 17.7 µM (active).
Regarding `O=C1/C(=C\c2ccc(O)c(O)c2)SC(=S)N1Cc1ccccc1`, the max response was -22.4%.
With `CN(C)c1ccc(/C=C/c2nc3ccccc3c(=O)[nH]2)cc1`, the max response was -19.3%.
The same measure, in the same setting: for `CCCC(=O)NC(c1ccc(OC)cc1)c1ccc2cccnc2c1O` (centres undefined) the value was 0.49%.
Same read-out and setting: the figure for `O=[N+]([O-])c1ccccc1S(=O)(=O)Nc1ccc(-c2ccc(N3CCOCC3)nn2)cc1` is -8.95%.
Same read-out and setting: the figure for `COc1cc(C(=O)N/N=C/C2CC=CCC2)cc(OC)c1OC` (centres undefined) is -15.3%.
Take `CCOC(=O)c1cc(-c2ccccc2)sc1NC(=S)Nc1cc(C)ccn1`: the Potency was 8.2 µM (active).
For the compound `O=C1c2cccc3c(N4CCCCC4)ccc(c23)C(=O)N1CCO`, the Potency was 15.8 µM (active).
Same read-out and setting: for `CN1CCCc2cc(/C=C/c3ccnc4ccccc34)ccc21` the value was 4.11 µM (active); for `CCN(CC)c1ccc(/C=C/c2ccncc2)cc1`, 4.11 µM (active).
Still for that read-out and setting: for `COc1ccc2c(c1)c(/C=C/c1cc[n+](C)cc1)cn2C` the value was 2.23 µM (active).
For the compound `COc1ccc2[nH]c3c(c2c1)CCNC3c1ccc([N+](=O)[O-])o1` (centres undefined), the Potency is 23.1 µM (active).
On the same count and under the same terms, the figure for `Oc1cccc(Nc2nc(O)c(/C=C3\C=Nc4ccccc43)s2)c1` is 14.6 µM (active); for `CCCCCCc1cc2cc(-c3nnc(-c4ccccc4)o3)c(=O)oc2cc1O` it is 3.96 µM (active).
In the case of `Cc1ccccc1-n1c(/C=C/c2c(C)n(C)c3ccccc23)nc2ccccc2c1=O`, the Potency was 8.2 µM (active).
Still for that read-out and setting: the figure for `Cc1cc2nc3s/c(=C/c4ccc(-c5ccccc5C(=O)O)o4)c(=O)n3c2cc1C` is 20.6 µM (active); for `N#C/C(=C/c1ccc(N2CCOCC2)o1)c1ccc(Cl)cc1` it is 4.61 µM (active).
Consider `COCCCNc1nc2ccccc2nc1NS(=O)(=O)c1ccccc1`, for which the max response is -2.62%.
With `O=S(=O)(Nc1nc2n(n1)C(c1ccccc1)C=C(c1ccc(Cl)cc1)N2)c1ccccc1` (centres undefined), the max response is -9.71%.
On to `N#CCSc1ccccc1NC(=O)CN1C(=O)NC(CCc2ccccc2)C1=O` (centres undefined), for which the max response was -19.2%.
As for `CCN(CC)c1ccc(/C=C/C(=O)c2ccc(Br)cc2)cc1`, the max response is -4.77%.
For the compound `CCOC(=O)CSc1nc2c(c(=O)[nH]1)C(C)(CC)Cc1ccccc1-2` (centres undefined), the Potency is 8.2 µM (active).
As for `CCCCOc1ccc2c(c1)/C(=C(\C(Cl)=C(Cl)Cl)[N+](=O)[O-])N2`, the max response is -18.3%.
Regarding `CC(=O)Nc1ccc(S(=O)(=O)Nc2nc3ccccc3nc2Nc2ccc3ccccc3c2)cc1`, the max response is 0.168%.
For `Cc1ccnc(N/C=C(\C#N)c2nc(-c3cccc(Br)c3)cs2)c1`, the Potency is 11.2 µM (active).
On the same count and under the same terms, the figure for `O=S(=O)(Nc1ccc(C(O)(C(F)(F)F)C(F)(F)F)cc1)c1ccc(Cl)c2nonc12` is 12.5 µM (active); for `O=C(Cn1c(=O)n(Cc2ccco2)c(=O)c2sc3ccccc3c21)Nc1ccccc1C(F)(F)F` it is 14.6 µM (active).
For the compound `CCCn1nnc(NC(=S)NC(=O)c2ccccc2OC)n1`, the max response is 0.308%.
On the same count and under the same terms, the figure for `COc1ccc(C2=CC(c3ccc(N(C)C)cc3)n3nnnc3N2)cc1` (centres undefined) is -6.88%.
The same measure, in the same setting: the figure for `O=C(Nc1nnc(-c2ccc3c(c2)CCCC3)o1)c1c(F)cccc1F` is 0.764%.
Consider `COc1ccc2c(Cl)c(C(=O)N/N=C3\CCCC(=O)C3)sc2c1`, for which the Potency was 14 µM (active).
On the same count and under the same terms, the figure for `COc1ccc(Cn2c(C)nc3c(c2=O)c2nc4ccccc4nc2n3Cc2ccco2)cc1` is 14.6 µM (active); for `CCCCN1C(=O)/C(=C2/Sc3ccccc3N2C)S/C1=N\c1ncn[nH]1` it is 18.4 µM (active).
With `Cc1cc(N2CCN(c3ccc([N+](=O)[O-])c4cccnc34)CC2)c2ccccc2n1`, the Potency was 10.3 µM (active).
`c1ccc(N=NC2=NN(c3ccccc3)CS2)cc1`: the max response was 0.337%.
Consider `CCOC(=O)c1cc2n(c1N)-c1ccccc1C2=O`, for which the max response is -16.6%.
Take `c1ccc2c(c1)nc(NCC1CCCO1)c1nnnn12` (centres undefined): the max response is -11.8%.
Still for that read-out and setting: for `COC(=O)c1c(-c2cccnc2)csc1NC(=O)c1ccc2c(c1)OCO2` the value was -11.9%.
For the compound `COc1ccc(NC(=O)C2Cc3c(-c4cccc(C(C)=O)c4)ccnc3O2)cn1` (centres undefined), the max response is -25.1%.
Turning to `O=C1CC(c2ccccc2)Cc2[nH]c(=O)c(-c3nc(-c4cccc(Cl)c4)cs3)cc21` (centres undefined), the Potency is 4.11 µM (active).
Take `Cc1ccc2nc3c(cc(S(=O)(=O)c4ccccc4)c(=N)n3Cc3ccco3)c(=O)n2c1`: the max response was -15.4%.
With `COc1ccc(C(=O)c2sc3nc4c(c(C(F)(F)F)c3c2N)CN(C(C)=O)CC4)cc1OC`, the Potency was 23.1 µM (active).
As to `CCCCOc1ccc(-c2cc(C(F)(F)F)c(C#N)c(SCC(=O)O)n2)cc1`, the Potency was 18.4 µM (active).
With `COc1cc(/C=C2\COC/C(=C\c3ccc(O)c(OC)c3)C2=O)ccc1O`, the Potency is 14 µM (active).
On the same count and under the same terms, for `Cc1sc2ncnc(N=Nc3c(O)[nH]c4ccccc34)c2c1C` the value was 13 µM (active).
As for `CCCN1C=CC(=CC=C(C#N)C#N)C=C1`, the Potency is 15.8 µM (active).
On to `CN1C/C(=C\c2ccc(N3CCOCC3)cc2)C(=O)/C(=C/c2ccc(N3CCOCC3)cc2)C1`, for which the Potency is 18.4 µM (active).
As for `Cc1ccc(C(=O)Nc2sc(Cc3ccc4c(c3)OCO4)c(C)c2C(N)=O)cc1`, the Potency was 6.51 µM (active).
On to `CC(=O)Nc1ccc(NC(=O)C/C(C)=N/NC(N)=S)cc1`, for which the max response was 0.646%.
The same measure, in the same setting: for `CS(=O)(=O)Nc1cccc(C2=NN(S(C)(=O)=O)C(c3ccc4c(c3)OCO4)C2)c1` (centres undefined) the value was -28.5%.
Same read-out and setting: for `CCOC(=O)c1c(NC(=O)CSc2nc3ccc(OC)cc3[nH]2)sc2c1CC(C)(C)NC2(C)C` the value was -17.3%.
Still for that read-out and setting: the figure for `Cc1ccc2nc(/C(C#N)=C/c3ccc(-c4ccccc4C(=O)O)o3)[nH]c2c1` is -7.06%; for `CCN(CC)c1ccc2cc(-c3nc4sc5c(c4c(=O)[nH]3)CCC(C(C)(C)C)C5)c(=O)oc2c1` (centres undefined) it is 13.2%.
Turning to `CC[n+]1c(/C=C/N(C)c2ccccc2)oc2ccc(F)cc21`, the Potency was 11.2 µM (active).
